Test results as given in PubChem BioAssay (EPA / NIEHS).
Inconclusive results are not listed. Calls of active or inactive are those of the source. How the source made its calls: active means hit-call score of the fitted dose curve at least 0.9, where 1 is the maximum; inconclusive means response in the unintended direction; inactive means score below 0.9.

read-out: ABC Transporter (ABCB11), ABCB11 (gene 8647); test: CLD_ABCB11_48hr: CellzDirect (CLD) Gene Expression Assay for ABC Transporter (ABCB11) at 48 hours (AID 2283697)
Description: CLD_48hr is a cell-based, multiplexed-readout assay that uses hepatocyte, a human liver primary cell, with measurements taken at 48 hours after chemical dosing in a 96-well plate.CLD_ABCB11_48hr is one of 16 assay component(s) measured or calculated from the CLD_48hr assay. It is designed to make measurements of mRNA induction, a form of inducible reporter, as detected with chemiluminescence signals by Quantitative Nuclease Protection Assay (qNPA) technology.Data from the assay component CLD_ABCB11_48hr was analyzed at the endpoint, CLD_ABCB11_48hr, in the positive analysis fitting direction relative to DMSO as the negative control and baseline of activity. Using a type of inducible reporter, gain-of-signal activity can be used to understand changes in the reporter gene as they relate to the gene ABCB11. Furthermore, this assay endpoint can be referred to as a primary readout. To generalize the intended target to other relatable targets, this assay endpoint is annotated to the transporter intended target family, where subfamily is ABC transporter.
Human hepatocyte cultures were treated daily for two consecutive days with fresh dosing solutions containing appropriate concentrations of the 320 ToxCast chemicals (chemical identities were blinded to CellzDirect and other ToxCast collaborators), vehicle control (0.2% DMSO), and positive control inducers as summarized in Table 1. Due to the large number of treatment groups and chemicals examined, the ToxCast chemicals were divided into two groups (spanning two independent cultures of hepatocytes from separate donor preparations (Hu778: ToxCast plates 1 and 2; Hu776: ToxCast plates 3 and 4). Each preparation of human hepatocyte cultures was treated with respective vehicle control, medium only control, set of six positive controls/reference chemicals for the five hepatic receptor pathways, and a subset of eight of the ToxCast chemicals (indoxacarb, pyrithiobac-sodium, norflurazon, cyhalofop-butyl, methomyl, thiram, acetochlor, and propiconazole). These replicate data, coupled with internal replicates designed within the blinded ToxCast chemical library, provided additional data to evaluate interindividual differences between hepatocyte preparations and their potential impact on chemical profiles.Cell morphology and integrity were evaluated using phase-contrast microscopy as an indicator of hepatocyte cell health (Tyson & Green, 1987). Cultures for each treatment group (i.e., media, vehicle [0.2% DMSO], positive control inducers [multiple concentrations], and the ToxCast chemicals [multiple concentrations]) were observed and cell morphology was assessed relative to vehicle control cultures at each harvest time point (0, 6, 24, or 48 h). […] Images were evaluated at the conclusion of the study to assess changes in cell integrity and account for the effects of chemical exposure on uncharacteristic changes in concentration-dependent gene expression profiles. The results from these determinations of apparent cytotoxicity were annotated (yes/no) alongside the corresponding qNPA data for reference.At the conclusion of each treatment period, hepatocyte cultures (96-well) were washed with 1 volume of HBSS, lysed by addition of 25 ul ArrayPlate lysis buffer (HTG, Tucson, AZ), and 70 ul/well of Denaturation Oil, denatured by incubation at 95C for 10 min, and frozen at approximately -70C until analysis by nuclease protection assay (qNPA) (Roberts et al., 2007). For qNPA analysis, cell lysates were thawed at 50C for approximately 30 min, qNPA probes were added, and samples were incubated at 95C for 10 min to begin the detection process by denaturing the target RNA, dissociating the duplexes and secondary structure hybridization. At the conclusion of the hybridization period, S1 nuclease reagent was added to each sample to digest all nonprotected nucleotides at 50C for 60-90 min. […]

| Compound | outcome | AC50 |
| --- | --- | --- |
| CCCCCOC(=O)COc1cc(N2C(=O)C3=C(CCCC3)C2=O)c(F)cc1Cl | inactive |  |
| CCNc1nc(N)nc(Cl)n1 | inactive |  |
| CCCOC(=O)c1ccc(C(=O)OCCC)nc1 | inactive |  |
| CCCCC(CC)COC(=O)c1ccccc1C(=O)O (stereo unspecified) | inactive |  |
| O=C(Nc1ccc([N+](=O)[O-])cc1Cl)c1cc(Cl)ccc1O | inactive |  |
| N#CSCSc1nc2ccccc2s1 |  | 34.1 µM (active) |
| CCOC(=O)C(C)Oc1ccc(Oc2cnc3cc(Cl)ccc3n2)cc1 (stereo unspecified) | inactive |  |
| CC1(C)C(C=C(Cl)Cl)C1C(=O)OCc1cccc(Oc2ccccc2)c1 (stereo unspecified) | inactive |  |
| OB(O)O | inactive |  |
| CCOC(=O)[C@H](C)Oc1ccc(Oc2nc3ccc(Cl)cc3o2)cc1 | inactive |  |
| COC(=O)c1c(Cl)nn(C)c1S(=O)(=O)NC(=O)Nc1nc(OC)cc(OC)n1 | inactive |  |
| COCCO | inactive |  |
| CCC(C)OC(=O)N1CCCCC1CCO (stereo unspecified) | inactive |  |
| CCCN(CCC)C(=O)SCC | inactive |  |
| c1ccc(Nc2ccccc2)cc1 | inactive |  |
| C#CCOC(=O)[C@@H](C)Oc1ccc(Oc2ncc(Cl)cc2F)cc1 | inactive |  |
